Data on 57 compounds can be found in ChEMBL document CHEMBL4513216, “Probing the Open Global Health Chemical Diversity Library for Multistage-Active Starting Points for Next-Generation Antimalarials” (ACS Infect Dis, 2020).

Screen size: about 69,000 compounds; about 8,600 (12%) showed an effect of 50% or more. Shown is part of a subset that was picked to be rich in strong results.

For this assay, the system named is Plasmodium berghei. Briefly: Screen against P. berghei liver stage (PbLuc), transformed with Luciferase, at 10uM. The conditions noted are these: tested at 10 uM. The assay is classed as functional, HepG2.
As for `O=C(N[C@@H]1C[C@@H]2CC[C@H]1C2)C1(Oc2ccc(Cl)cc2)CCNCC1`, the INHIBITION was 9.72%. Under `O=C(NCC1CCOC1)N1CCN(Cc2ccc3c(c2)OCO3)CC1` (configuration not stated) stands 33.3%; under `CCNC(=O)c1ccc(NC(=O)N(C)Cc2cc(C)on2)c(C)c1`, 29.6%; under `CCOC(=O)[C@@H]1CN2CCNC[C@@H]2[C@H]1c1ccccc1`, 46.4%. As for `Cc1nc(CCCNC(=O)c2cc(F)ccc2O)n[nH]1`, the INHIBITION stood at 46.6%. Under `CCN(CC1CN(Cc2cccnc2)CCO1)c1cccnn1` (configuration not stated) stands 48.3%; under `CC(C)c1nc(CN2CCc3onc(-c4cccc(F)c4)c3C2)no1`, 84.1%; under `CCC(=O)N1CCN(c2cc(N(C)C)cnn2)CC1`, -15.6%.

Turning to `CC(C)CCn1[nH]c(CNc2ccc(F)cc2)nc1=O`, the INHIBITION is reported as 15.1%. As for `Cc1ccc([C@]2(O)CC[C@H]3CN(Cc4cc(C)c(O)c(C)c4)C[C@H]32)nc1`, the figure is 45.5%. As for `COc1ccc(CN(Cc2ccccn2)Cc2cncn2C)cc1`, the figure is 23.9%; as for `CC(=O)N(C)C1CCN(C(=O)c2cccc3c2ccn3C)CC1`, 9.63%; as for `c1cc(-c2ccc3c(c2)C2(CCNCC2)CC3)ccn1`, 82.2%. As for `CN1CC(=O)N(c2cccc(F)c2)CC12CCN(Cc1cnn(C)c1)C2` (configuration not stated), the figure is 18.2%; as for `Cc1ncc(-c2ccnc(N3CCCCC3)n2)c(=O)[nH]1`, 28.6%. In the case of `O=C(c1cc(=O)n(-c2ccccc2)[nH]1)N1CCOCC(O)C1` (configuration not stated), the INHIBITION is 0.546%. Under `COc1cc(N(C)Cc2cccc(-n3cccn3)c2)nc(N)n1` stands 80%; under `CC1(C)[C@H](Cc2cc(CO)on2)C[C@@H]1N(CC1CC1)CC1CC1`, 27.2%. As for `CCN(CC)S(=O)(=O)NCC(O)c1c(Cl)cccc1Cl` (configuration not stated), the figure is -20%. Consider `CNc1cc(C)nc(N2Cc3cnn(Cc4ccc(F)cc4)c3C2)n1`, for which the INHIBITION stood at 75.1%.

In the case of `CN1CCCCC12CCN(C(=O)c1cccn1C)CC2`, the INHIBITION came to 50.7%. As to `CCN1CC2(CCN(C(=O)C(C)Oc3cccc(Cl)c3)CC2)OC1=O` (configuration not stated), the INHIBITION was 14.9%. `Cc1ccnc(NC(=O)CCNC(=O)c2ccccc2Cl)c1`: the INHIBITION is reported as 30.2%.

In the case of `CC(=O)N(C)Cc1ccccc1NC(=O)c1cnn(C)c1C`, the INHIBITION turned out to be -18.7%. On to `CC(C)NC(=O)Cn1cc(-c2ccccc2)ncc1=O`, for which the INHIBITION amounted to 12.9%. Regarding `COc1cc2c(cc1C1CC(=O)NCc3nc(N(C)C)sc31)CCC2` (configuration not stated), the INHIBITION was determined as 27.6%. For the compound `c1coc(CN2CCO[C@H]3[C@H](OCC4CCCC4)CC[C@@H]32)c1`, the INHIBITION stood at 47.4%. As to `CCn1cnnc1CNC(=O)N1CCOC(c2ccccc2Cl)C1` (configuration not stated), the INHIBITION was found to be 17.5%. On to `CCc1cnc(N2CC[C@@H]3CN(C(C)=O)CCO[C@@H]3C2)nc1`, for which the INHIBITION amounted to 45.8%. In the case of `Cc1cc(CN(C)C(=O)c2ccc(Cl)cc2N2CCCC2=O)no1`, the INHIBITION is on record as -9.37%. Under `CCOC(=O)CCNC(=O)N1CCOC(Cc2cccc(OC)c2)C1` (configuration not stated) stands 53.7%; under `CC(C)(C)NC(=O)NC(=O)CN1C=Nc2ccccc2S1(=O)=O`, 44.3%; under `Cn1ccnc1C1CCN(C(=O)COCC(F)(F)C(F)F)CC1`, 59.1%. Regarding `c1cc(CN2CCO[C@H]3[C@H](OCCN4CCCC4)CC[C@@H]32)ccn1`, the INHIBITION was 38.2%. For `Cc1nc(C(=O)N2CC[C@@]3(C[C@H](NS(C)(=O)=O)CCO3)C2)cs1`, the INHIBITION amounted to 11.3%. `CC(C)COc1cncc(N2CCCN(c3ncccn3)CC2)n1`: the INHIBITION was 50.4%. In the case of `CC(O)CN1CCN(C(=O)c2cc3ccccc3n2C)CC1` (configuration not stated), the INHIBITION came out at 66.8%. Under `CC(C)c1nc(N2CCC(N3CCSCC3)CC2)c2cnn(C)c2n1` stands 21.1%; under `Cn1ccc(C(=O)NCc2ccc(N3CCOCC3)nc2)cc1=O`, -29.9%. Under `Cc1ccc2[nH]c(=O)c(CNCCCN3CCOCC3)cc2c1` stands -37%; under `CN1CCC2(CC1)CN(C(=O)c1cccnc1)c1ccc(Cl)cc12`, 26.7%. `CNC(=O)COc1ccccc1CNC1CCc2ncnn2C1` (configuration not stated): the INHIBITION came out at 63.6%. Regarding `COc1ccccc1C(=O)NC(CC(=O)O)c1cccs1` (configuration not stated), the INHIBITION stood at -9.14%. `COCc1ccc(CN[C@H]2C[C@@H](Cc3cc(CCO)on3)C2(C)C)o1`: the INHIBITION worked out at 30.5%. As for `CNc1cc2c(nn1)CCN(C(=O)c1ccccc1-n1cccn1)C2`, the INHIBITION is 36.8%. For the compound `CC(O)(CCc1ccccc1)CNC(=O)c1ccc(F)cc1` (configuration not stated), the INHIBITION is 26.8%. Turning to `CCCc1nc(C)c(C(=O)NCCn2ccnc2)s1`, the INHIBITION was found to be 51%. Under `O=S(=O)(CCN1CCN(c2ccccc2O)CC1)c1ccc(Br)cc1` stands 18.9%; under `Cn1cnc(S(=O)(=O)NCC(C)(O)c2ccc3c(c2)OCO3)c1` (configuration not stated), 52.5%. Regarding `Cc1[nH]n(C)c2nc(=O)cc(C(F)(F)C(F)(F)F)c1-2`, the INHIBITION worked out at 76.3%.

With `CN(CC(=O)NCc1ccco1)Cc1nc2c(s1)CCCC2`, the INHIBITION was found to be 40.8%.

In the case of `O=c1c2sccc2nc2n1CCN(Cc1ccc(F)c(F)c1)CC2`, the INHIBITION is 31.6%. For the compound `CN(C)C1COC2(CCN(C(=O)c3cccc(Cl)c3)CC2)C1` (configuration not stated), the INHIBITION was -9.74%. As for `CC1=N[C@@]2(CC[C@@H]3CN(Cc4cccc(Cl)c4)C[C@@H]32)C(=O)N1CC1CC1`, the figure is 14.9%.

Take `COC(=O)c1ccc(S(=O)(=O)NCC(O)c2sccc2C)cc1` (configuration not stated): the INHIBITION came out at -11.8%. Under `Cc1nc(CCCNC(=O)c2c(F)cccc2Br)n[nH]1` stands 39.6%; under `CC(=O)N1CCC(C(=O)N2CCCC(Cc3ccccn3)C2)CC1` (configuration not stated), -6.92%.
